According to PubChem BioAssay AID1159580 (chemical genetic matrix, 2015):
Screen size: about 5,500 compounds; about 2,000 (36%) were called active. Roughly 18% stayed inconclusive and do not appear here. Rule as the data show it: active = normalized growth mostly below about 0.91 (no sharp cut-off); inconclusive = no clear call, values can overlap the other calls; inactive = mostly above about 0.92. Some of the results follow.

Assay: chemical genetic growth profiling, strain panel (AID 1159580);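 also: tested at 20 µM; growth read once vehicle control cultures reached saturation at 30 °C; 1 = growth at the plate median or of vehicle wells; lower values mean less growth of the strain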
Conditions: growth OD

Measured: normalized growth

COc1ccc2cc([C@H](C)CO)ccc2c1
inactive: S. cerevisiae deletion strains, locus YJR066W, strain TOR1, stronger effect = lower value 0.935 | S. cerevisiae deletion strains, locus YJR075W, strain HOC1, stronger effect = lower value 0.998 | S. cerevisiae deletion strains, locus YKL009W, strain mrt4, stronger effect = lower value 0.935 | S. cerevisiae deletion strains, locus YKL068W, stronger effect = lower value 0.975 | S. cerevisiae deletion strains, locus YKL085W, strain MDH1 (second series), stronger effect = lower value 0.949 | S. cerevisiae deletion strains, locus YKL085W, strain MDH1, stronger effect = lower value 0.949 | S. cerevisiae deletion strains, locus YKL160W, strain elf1, stronger effect = lower value 1 | S. cerevisiae deletion strains, locus YKL190W, strain CNB1, stronger effect = lower value 0.995 | S. cerevisiae deletion strains, locus YKR001C, strain vps1, stronger effect = lower value 0.97 | S. cerevisiae deletion strains, locus YKR026C, strain gcn3, stronger effect = lower value 1.01 | S. cerevisiae deletion strains, locus YKR091W, strain srl3, stronger effect = lower value 1.01 | S. cerevisiae deletion strains, locus YLL001W, strain dnm1, stronger effect = lower value 1.01 | S. cerevisiae deletion strains, locus YLL026W, stronger effect = lower value 1.01 | S. cerevisiae deletion strains, locus YLL041C, strain sdh2, stronger effect = lower value 1.01 | S. cerevisiae deletion strains, locus YLR027C, strain aat2, stronger effect = lower value 1.01 | S. cerevisiae deletion strains, locus YLR039C, strain RIC1, stronger effect = lower value 0.991 | S. cerevisiae deletion strains, locus YLR058C, strain SHM2, stronger effect = lower value 0.977 | S. cerevisiae deletion strains, locus YLR102C, strain apc9, stronger effect = lower value 0.966 | S. cerevisiae deletion strains, locus YLR113W, strain HOG1, stronger effect = lower value 0.929 | S. cerevisiae deletion strains, locus YLR221C, strain rsa3, stronger effect = lower value 1.01 | S. cerevisiae deletion strains, locus YLR258W, strain gsy2, stronger effect = lower value 1.01 | S. cerevisiae deletion strains, locus YLR262C, strain YPT6 (second series), stronger effect = lower value 1.01 | S. cerevisiae deletion strains, locus YLR262C, strain YPT6, stronger effect = lower value 0.9 | S. cerevisiae deletion strains, locus YLR268W, strain sec22, stronger effect = lower value 1.03 | S. cerevisiae deletion strains, locus YLR320W, strain mms22, stronger effect = lower value 1.02 | S. cerevisiae deletion strains, locus YLR330W, strain CHS5, stronger effect = lower value 0.992 | S. cerevisiae deletion strains, locus YLR342W, strain FKS1 (second series), stronger effect = lower value 0.969 | S. cerevisiae deletion strains, locus YLR342W, strain FKS1, stronger effect = lower value 1.01 | S. cerevisiae deletion strains, locus YLR357W, strain rsc2, stronger effect = lower value 1 | S. cerevisiae deletion strains, locus YLR370C, strain arc18, stronger effect = lower value 1.01 | S. cerevisiae deletion strains, locus YLR371W, strain rom2, stronger effect = lower value 0.918 | S. cerevisiae deletion strains, locus YLR384C, strain iki3, stronger effect = lower value 1.01 | S. cerevisiae deletion strains, locus YLR418C, strain cdc73, stronger effect = lower value 0.968 | S. cerevisiae deletion strains, locus YML016C, strain PPZ1, stronger effect = lower value 0.989 | S. cerevisiae deletion strains, locus YML032C, strain rad52, stronger effect = lower value 0.989 | S. cerevisiae deletion strains, locus YML120C, strain ndi1, stronger effect = lower value 1.01 | S. cerevisiae deletion strains, locus YMR058W, strain fet3, stronger effect = lower value 1.01 | S. cerevisiae deletion strains, locus YMR078C, strain ctf18, stronger effect = lower value 0.969 | S. cerevisiae deletion strains, locus YMR125W, strain sto1, stronger effect = lower value 1.01 | S. cerevisiae deletion strains, locus YMR129W, stronger effect = lower value 1.02 | S. cerevisiae deletion strains, locus YMR205C, strain PFK2, stronger effect = lower value 1.02 | S. cerevisiae deletion strains, locus YMR223W, strain ubp8, stronger effect = lower value 0.964 | S. cerevisiae deletion strains, locus YMR231W, strain pep5, stronger effect = lower value 1.01 | S. cerevisiae deletion strains, locus YMR263W, strain SAP30, stronger effect = lower value 0.985 | S. cerevisiae deletion strains, locus YMR307W, strain GAS1, stronger effect = lower value 1.04 | S. cerevisiae deletion strains, locus YNL067W, strain RPL9B, stronger effect = lower value 0.991 | S. cerevisiae deletion strains, locus YNL071W, strain lat1, stronger effect = lower value 1.01 | S. cerevisiae deletion strains, locus YNL128W, strain TEP1, stronger effect = lower value 0.979 | S. cerevisiae deletion strains, locus YNL153C, strain GIM3, stronger effect = lower value 0.996 | S. cerevisiae deletion strains, locus YNL183C, strain NPR1, stronger effect = lower value 0.917 | S. cerevisiae deletion strains, locus YNL209W, strain ssb2, stronger effect = lower value 1.01 | S. cerevisiae deletion strains, locus YNL233W, strain BNI4, stronger effect = lower value 1.01 | S. cerevisiae deletion strains, locus YNL248C, strain rpa49, stronger effect = lower value 0.968 | S. cerevisiae deletion strains, locus YNL250W, strain rad50, stronger effect = lower value 0.956 | S. cerevisiae deletion strains, locus YNL271C, strain bni1, stronger effect = lower value 0.979 | S. cerevisiae deletion strains, locus YNL298W, strain CLA4, stronger effect = lower value 0.949 | S. cerevisiae deletion strains, locus YNL307C, strain MCK1, stronger effect = lower value 0.97 | S. cerevisiae deletion strains, locus YNL322C, strain KRE1 (second series), stronger effect = lower value 1.01 | S. cerevisiae deletion strains, locus YNL322C, strain KRE1, stronger effect = lower value 0.996 | S. cerevisiae deletion strains, locus YNR049C, strain mso1, stronger effect = lower value 1.01 | S. cerevisiae deletion strains, locus YNR052C, strain pop2, stronger effect = lower value 0.975 | S. cerevisiae deletion strains, locus YOL006C, strain TOP1, stronger effect = lower value 0.91 | S. cerevisiae deletion strains, locus YOL012C, strain htz1 1.3 | S. cerevisiae deletion strains, locus YOL147C, strain pex11, stronger effect = lower value 0.941 | S. cerevisiae deletion strains, locus YOR001W, strain rrp6, stronger effect = lower value 1.02 | S. cerevisiae deletion strains, locus YOR061W, strain CKA2, stronger effect = lower value 0.968 | S. cerevisiae deletion strains, locus YOR069W, strain VPS5, stronger effect = lower value 0.988 | S. cerevisiae deletion strains, locus YOR070C, strain gyp1, stronger effect = lower value 1.01 | S. cerevisiae deletion strains, locus YOR080W, strain dia2, stronger effect = lower value 1.01 | S. cerevisiae deletion strains, locus YOR083W, strain WHI5, stronger effect = lower value 1.01 | S. cerevisiae deletion strains, locus YOR106W, strain vam3, stronger effect = lower value 1 | S. cerevisiae deletion strains, locus YOR136W, strain idh2, stronger effect = lower value 0.977 | S. cerevisiae deletion strains, locus YOR144C, strain elg1, stronger effect = lower value 0.978 | S. cerevisiae deletion strains, locus YOR184W, strain ser1, stronger effect = lower value 0.95 | S. cerevisiae deletion strains, locus YOR231W, strain MKK1, stronger effect = lower value 0.937 | S. cerevisiae deletion strains, locus YOR265W, strain rbl2, stronger effect = lower value 1.01 | S. cerevisiae deletion strains, locus YOR270C, strain vph1, stronger effect = lower value 0.997 | S. cerevisiae deletion strains, locus YOR290C, strain snf2, stronger effect = lower value 0.998 | S. cerevisiae deletion strains, locus YOR316C, strain cot1, stronger effect = lower value 0.976 | S. cerevisiae deletion strains, locus YPL051W, strain arl3, stronger effect = lower value 1.01 | S. cerevisiae deletion strains, locus YPL055C, strain LGE1, stronger effect = lower value 0.98 | S. cerevisiae deletion strains, locus YPL078C, strain atp4, stronger effect = lower value 1.01 | S. cerevisiae deletion strains, locus YPL106C, strain sse1, stronger effect = lower value 1.04 | S. cerevisiae deletion strains, locus YPL240C, strain hsp82, stronger effect = lower value 1.01 | S. cerevisiae deletion strains, locus YPL241C, strain CIN2, stronger effect = lower value 0.985 | S. cerevisiae deletion strains, locus YPL256C, strain CLN2, stronger effect = lower value 0.924 | S. cerevisiae deletion strains, locus YPR119W, strain clb2, stronger effect = lower value 0.971 | S. cerevisiae deletion strains, locus YPR141C, strain kar3, stronger effect = lower value 0.959 | S. cerevisiae deletion strains, locus YPR163C, strain tif3, stronger effect = lower value 0.978 | S. cerevisiae deletion strains, locus YPR167C, strain met16, stronger effect = lower value 0.977 | S. cerevisiae deletion strains, strain wtn01, stronger effect = lower value 0.968 | S. cerevisiae strains, strain wild type, stronger effect = lower value 0.979
